Experimental findings from PubChem BioAssay (Tox21) are described below.

Values joined by “and” are separate entries in the source; they are usually repeats but may differ in a detail not shown here. Identical values can stand only once. Results filed as inconclusive are left out. A call without a number means that no potency is given here. Active and inactive are the calls of the source. Calls follow the shape of the dose curve; as a rule, active = well fitted cell-killing curve with a large enough effect in the repeat runs; inconclusive = weak or mixed curves; inactive = no such curve, though single readings can be large or run the other way.
Potency is read from the fitted curve at half-maximal effect.

The experiment can be described thus: qHTS assay for identifying genotoxic compounds that show differential cytotoxicity against isogenic chicken DT40 cell lines with known DNA damage response pathways - Rad54/Ku70 mutant cell line (AID 743015). Also: nearly all actives have a fitted effect of over 60% in size. To be noted: DT40 Rad54/Ku70 mutant viability, CellTiter-Glo, 40 h; series mostly up to 66.8 µM. The text has this: National Center for Advancing Translational Sciences [NCATS]
NIH Chemical Genomics Center [NCGC]
U.S. Environmental Protection Agency [EPA]
National Institutes of Environmental Health Sciences [NIEHS]
National Toxicology Program [NTP]
U.S. Food and Drug Administration [FDA]
DNA repair pathways play a critical role in cellular homeostasis by repairing DNA damage induced by endogenous processes and xenobiotics. Isogenic chicken DT40 cell lines deficient in different DNA repair pathways can be used to identify genotoxic compounds and aid in characterizing the nature of the DNA damage induced. Two DNA repair-deficient cell lines with disrupted genes, Rad54/Ku70 or Rev3, were used to screen the Tox21 10K compound library. Possible genotoxicity was based on the presence of a significant increase in cytotoxicity in one or more of the DNA repair-deficient cell lines compared to that observed in the parental DNA repair-proficient cell line. CellTiter Glo viability assay (Promega, Madison, WI) was used to measure cell viability in these cells after compound treatment. This assay includes the data from the Rad54/Ku70 mutant cell line.
Tox21 Assay Protocol Summary:
300 DT40 mutant cells in 5 uL/well were dispensed into white, solid-bottom 1536-well plates using a Multidrop Combi (ThermoFisher Scientific, Waltham, MA) dispenser. After the assay plates were incubated at 37 C/5% CO2 for approximately 0.5 hour, 23 nL of compounds dissolved in DMSO, positive controls or DMSO only was transferred into the assay plate by a pintool work station (Kalypsys, San Diego, CA). The assay plates were incubated at 37 C/5% CO2 for 40 hours. After 5 uL per well of CellTiter-Glo reagent was added into each well of the assay plates, the plates were incubated for 30 min at room temperature and the luminescence intensity of the plates was measured using a ViewLux (PerkinElmer, Shelton, CT) plate reader.
Consider `Cn1c(N)c(N=O)c(=O)n(C)c1=O`, for which the Potency entry was “inactive”.
Under `OC(CCN1CCCCC1)(c1ccccc1)C1CC2C=CC1C2` (stereo not given) stands 23.7 µM (active) and 21.1 µM (active); under `NC(CSCC(=O)O)C(=O)O` (stereo not given), “inactive”.
For the compound `Cc1ccc(=O)n(-c2ccccc2)c1`, the Potency result is “inactive”.
As for `Cc1nc2c([nH]1)c(=O)n(C)c(=O)n2Cc1ccco1`, the Potency result was “inactive”.
With `C[C@](N)(Cc1ccc(O)cc1)C(=O)O`, the Potency result was “inactive”.
Consider `CCOC(=O)CCC(C)=O`, for which the Potency result is “inactive”.
Next, `CC(C)OC(=O)c1ccccc1`: “inactive”; `CC(C)(CC(=O)O)C(=O)O`: “inactive”; `OC1CCCCC1c1ccccc1` (stereo not given): “inactive”.
Under `CCN(Cc1ccncc1)C(=O)C(CO)c1ccccc1` (stereo not given) stands “inactive”; under `CC/C=C\CC/C=C/CO`, “inactive”.
Next, `C=COCC1CCC(CO)CC1` (stereo not given): “inactive”; `N#Cc1ccc(C2CCCc3cncn32)cc1` (stereo not given): “inactive”.
For the compound `NC(=O)Nc1ccccc1`, the Potency result was “inactive”.
Consider `C[C@@H]1CCN(C(=O)[C@H](CCCN=C(N)N)NS(=O)(=O)c2cccc3c2NC[C@H](C)C3)[C@@H](C(=O)O)C1`, for which the Potency entry was “inactive”.
For `CN(C)CCCSc1ccccc1NC(=O)/C=C/c1ccccc1`, the Potency was 29.8 µM (active).
Turning to `NC(=O)c1ccc([N+](=O)[O-])cc1`, the Potency entry was “inactive”.
With `CO[Si](CCCOCC1CO1)(OC)OC` (stereo not given), the Potency entry was “inactive”.
For `COc1nc(N)nc2c1ncn2[C@@H]1O[C@H](CO)[C@@H](O)[C@@H]1O`, the Potency result was “inactive”.
For `CN1CC(=O)NC1=N`, the Potency result was “inactive”.
Under `CN(C(=O)c1c(O)c2ccccc2n(C)c1=O)c1ccccc1` stands “inactive”.
As for `CS(=O)(=O)O`, the Potency entry is “inactive”.
Consider `C[N+](C)(C)CCCCCC[N+](C)(C)C`, for which the Potency result was “inactive”.
Consider `CCn1nc(C(=O)O)c(=O)c2cc3c(cc21)OCO3`, for which the Potency result was “inactive”.
On to `CC(C)(C)c1nnc(NS(=O)(=O)c2ccccc2)s1`, for which the Potency entry was “inactive”.
For `CCCCCCCCCCCCCCCCC`, the Potency entry is “inactive”.
Next, `CCO/C([O-])=N/c1c[n+](N2CCOCC2)no1`: “inactive”; `C[N+](C)(C)CC(O)CC(=O)[O-]` (stereo not given): “inactive”; `O=S(O)CO`: “inactive”.
Under `CCCCC/C=C\CCC=O` stands “inactive”; under `CC(C)NC(=O)NC(C)C`, “inactive”.
Under `CCN1CCC[C@H]1CNC(=O)c1c(O)c(Cl)cc(Cl)c1OC` stands “inactive”; under `Cn1cc(S(C)=O)c(=O)c2ccc(F)cc21` (stereo not given), “inactive”; under `c1ccc(CC2=NCCN2)cc1`, “inactive”.
For `CC(=O)Nc1ccc(S(N)(=O)=O)cc1`, the Potency entry was “inactive”.
Under `COc1ccc(CCN(C)CCCC(C#N)(c2cc(OC)c(OC)c(OC)c2)C(C)C)cc1OC` (stereo not given) stands 29.8 µM (active).
Next, `CC1=CC(C)C(C=O)CC1` (stereo not given): “inactive”; `Cc1ccc(Cl)cc1Cl`: “inactive”.
Next, `CC(C)(C)c1ccc(O)c(O)c1`: 12.6 µM (active) and 10.5 µM (active).
